Most compounds without a hit are left out; they make up all but 7.5% or so of the library.
FLuc counter: counter-screen for miR-21 project: firefly luciferase inhibitors or activators | P08659 | purified FLuc, Km substrates, luminescence inhibition | Potency, µM (top dose mostly 57.5 µM), for the others: at the highest dose activity change, negative = inhibition, hits mostly inhibitors | actives 6.9% (n = 360,000);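 further: plate controls were vehicle for no effect and reference inhibitor for full effect; nearly all actives have a fitted effect of over 55% in size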
Target sequence (P08659 whole entry, looked up): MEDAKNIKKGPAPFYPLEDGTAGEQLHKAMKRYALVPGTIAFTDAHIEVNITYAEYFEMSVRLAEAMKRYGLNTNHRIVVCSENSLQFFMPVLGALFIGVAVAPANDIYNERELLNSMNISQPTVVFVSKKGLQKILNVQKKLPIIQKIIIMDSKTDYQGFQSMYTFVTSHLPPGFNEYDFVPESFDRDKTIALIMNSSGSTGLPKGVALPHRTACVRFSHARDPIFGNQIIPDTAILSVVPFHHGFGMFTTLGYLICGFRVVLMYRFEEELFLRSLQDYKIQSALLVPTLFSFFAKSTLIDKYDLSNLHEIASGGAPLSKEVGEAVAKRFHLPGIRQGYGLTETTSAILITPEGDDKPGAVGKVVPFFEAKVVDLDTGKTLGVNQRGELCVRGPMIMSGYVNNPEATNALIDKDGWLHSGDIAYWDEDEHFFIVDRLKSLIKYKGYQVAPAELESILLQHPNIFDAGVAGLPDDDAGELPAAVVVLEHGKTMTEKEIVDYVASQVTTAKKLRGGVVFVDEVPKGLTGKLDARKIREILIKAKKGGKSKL
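Purified P. pyralis luciferase, 10 nM final, with Km-level 10 uM D-luciferin and 10 uM ATP in 50 mM Tris acetate pH 7.5, 10 mM Mg acetate, 0.01% Tween-20, 0.05% BSA; 6-point qHTS titration about 60 µM downward; luminescence read.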
NPC1 prom act: activates the NPC1 promoter; Huh7 NPC1 promoter luciferase reporter, 24 h; Potency, µM (titrated, usually from 9.22 µM), for the others: top-dose activation, usual class: activators; actives 2.4% (n = 320,000); AID 485313; further: % of control where 0% means no effect; nearly all actives have a fitted effect of over 60% in size
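NPC1 promoter–luciferase Huh7 cells; 24 h compound; luminescence.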
ELG1 genotox: induces genotoxicity in HEK293T cells with luciferase-tagged ELG1; HEK293T ELG1-luciferase reporter, luminescence, 16 h; Potency, µM (series often up to 46 µM), for inactives: at the top dose activity change, positive = activation, actives largely listed as activators; actives 1.3% (n = 330,000); AID 504466; further: % of control where 0% means no effect; nearly all actives have a fitted effect of over 60% in size
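Cells (2,000/well) expressing the ELG1-luciferase fusion are dosed by pin tool and kept 16 hr at 37 °C, 5% CO2. Signal comes from ONE-Glo luciferase reagent after 30 min at room temperature.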
Luc counter: counter-screen: inhibitors of Kinase-Glo firefly luciferase; Q27757; Kinase-Glo luciferase, ATP luminescence, 8 min; Potency, µM (highest dose often 38.3 µM), for the others: top-dose activity change, negative = inhibition, actives largely listed as inhibitors; actives 0.28% (n = 200,000); further: on the % scale 0 is the no-effect control and ±100 the full control effect; nearly all actives have a fitted effect of over 60% in size
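Substrate mix (final 50 mM imidazole pH 7.2, 50 mM KCl, 7 mM MgCl2, 10 uM ATP, 0.01% Tween 20, 0.05% BSA) plus pin-tool compound, then Kinase-Glo detection mix; 8 min ambient, luminescence read.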
SMN2 splice enh: SMN2 splice variant enhancement. HEK293 SMN2-luciferase splicing reporter, luminescence, 30-36 h. Potency, µM (top dose mostly 46.1 µM), for the others: at the top dose activity change, positive = activation, usual class: activators. actives 2.8% (n = 210,000). AID 1458; further: % of control where 0% means no effect; nearly all actives have a fitted effect of over 55% in size
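qHTS luciferase splicing reporter: luminescence rises when SMN2 exon 7 is included in transfected HEK293 cells. Compound exposure lasted 30-36 h at 37C, with 4.5 mM final sodium butyrate as control, followed by a ONE-Glo read.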
Rab9 prom act: activates the Rab9 promoter. Potency, µM (titrated, usually from 9.22 µM), without a hit: top-dose activation, negative = inhibition, most hits filed as activators. AID 485297. actives 2.8% (n = 320,000). Huh7 Rab9 promoter-luciferase reporter, luminescence, 24 h; further: % of control where 0% means no effect; nearly all actives have a fitted effect of over 60% in size
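Cells were plated at 1500 per well in reduced-serum medium with 10% FBS and left 2 h. Compound in DMSO was then added for 24 h at 37 °C. Reporter signal was read by luminescence after 10 min with luciferase detection reagent.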
* = called active by the depositor; u = inconclusive; x = no result shown. The call rests on the fitted dose curve; in most records, active means well fitted curve in the direction sought with a large enough effect; inconclusive means small, poorly fitted or top-dose-only effect, or another doubt; inactive means no such curve, though single readings can be large; an effect the other way counts as inactive or inconclusive. Potency means the concentration at half of the fitted maximal effect.

SMILES | FLuc counter | NPC1 prom act | ELG1 genotox | Luc counter | SMN2 splice enh | Rab9 prom act
COC(=O)CCC(=O)c1oc2ccccc2c1N | 21µM* | 0% | u | -7% | -11% | -6%
CC(=O)NC1Sc2ccccc2N=C1c1ccccc1 (stereo not drawn) | 12µM* | u | 13µM* | -29% | u | u
NC(=O)c1cc2c3ccccc3ccn2c1-c1ccccc1 | 21µM* | -2% | 12µM* | x | x | -15%
Cc1cccc(NC(=O)CN2C(=O)N/C(=C\c3ccc(N4CCOCC4)cc3)C2=O)c1 | 3µM* | u | u | 3% | 11µM* | u
Cc1ccc(-n2c(C)cc(C(=O)CSc3nnnn3C)c2C)cc1 | 2.7µM* | 0.71µM* | 13% | -14% | u | 0.71µM*
O=C(CSc1nc(-c2ccccc2)ns1)N1CCOCC1 | u | 2.5µM* | 23µM* | -3% | x | 2.8µM*
COC(=O)c1ccccc1NC(=O)c1cc(-c2cccs2)on1 | -7% | 24% | 12% | -1% | 7% | 2.2µM*
COCCn1c(C)c(C)c2c(NCCc3ccccc3)ncnc21 | 0.85µM* | 0.35µM* | u | x | x | 0.5µM*
O=C(Nc1sc2c(c1C(=O)NCc1ccccc1)CCCC2)c1cc(=O)c2cc(Cl)ccc2o1 | 0% | x | x | x | -5% | x
Fc1ccc(CSc2nnc(-c3cccs3)o2)cc1 | u | -2% | u | 4% | u | u
c1ccc(-c2nc3ccccc3o2)nc1 | u | u | u | -21% | u | u
CCOc1cc(-c2ccc(OC(=O)c3ccc(Cl)cc3)c(OC)c2)cc(=O)c2c(C)oc(C)c12 | -7% | x | x | x | x | x
Cc1nc(NC(=O)COC(=O)CCc2nc3ccccc3s2)c(Cl)cc1Cl | 1% | -2% | 1% | -2% | -8% | -9%
CCc1ccc2oc(-c3cccc(NC(=O)c4cc5ccccc5o4)c3)nc2c1 | 2.4µM* | x | x | x | u | x
CC1CCN(S(=O)(=O)c2ccc(C(=O)Nc3ccccn3)cc2)CC1 | u | u | 21µM* | x | x | 22%
COc1ccc(-c2cc(C(=O)Nc3ccc(C)c(N)c3)c3ccccc3n2)cc1 | 5.4µM* | 23% | 5% | x | x | 15%
Cc1ccc(/C=C/c2onc(C)c2S(=O)(=O)N2CCC(C(=O)NCc3ccc(C)o3)CC2)cc1 | -8% | x | x | x | x | x
c1ccc(Nc2ccnc(Nc3ccccc3)n2)cc1 | 1.9µM* | 2.5µM* | u | x | x | u
Cc1ccc2nc(-c3ccccc3)cc(C(=O)N3CCN(c4ccccc4O)CC3)c2c1 | 13µM* | 14% | -28% | x | x | 4%
O=C(Nc1cccc(Br)c1)c1cc2ccccc2o1 | 2.4µM* | 3.2µM* | u | x | x | 2.8µM*
O=C(NCc1cccnc1)c1c[nH]c2cc3c(cc2c1=O)OCCO3 | 6µM* | -1% | u | -1% | -44% | 2%
COc1ccc(/C=C/C(=O)Nc2ccc(Cl)c(Cl)c2)cc1 | 4.8µM* | x | x | x | 6% | x
CCc1ccccc1NC(=O)CC(C)n1nc(C)cc1C (stereo not drawn) | -1% | x | x | x | x | x
Cc1ccc([N+](=O)[O-])cc1N=Nc1c(C)[nH]n(C(N)=S)c1=O | -1% | -1% | -2% | x | x | -6%
COc1ccc(-c2nc3ccccc3o2)cc1NC(=O)C(C)(C)Oc1ccc(Br)cc1 | -5% | x | x | x | -6% | x
Cc1ccc(CNC(=O)CCn2cc(-c3ccc(C)cc3)nc2CCN)cc1 | 7% | -1% | -2% | x | x | 1%
Cn1c(-c2ccc(F)c(F)c2)cc2onc(-c3ccccc3)c2c1=O | 1.3µM* | 0.79µM* | 2.3µM* | x | x | 1.1µM*
CC(C)Cc1cc(C(=O)Nc2cccc(O)c2)no1 | 0.67µM* | u | u | x | x | u

Screening data (PubChem)
